Reference: PubChem BioAssay AID686979 (National Center for Advancing Translational Sciences (NCATS), 2013)
The campaign covered roughly 420,000 compounds. About 50,000 (12%) were called active. Inconclusive results (about 26%) are left out. Calls follow the shape of the dose curve; as a rule, active = well fitted inhibition curve with a large enough effect; inconclusive = small, poorly fitted or top-dose-only effect; inactive = flat fitted curve, though single readings scatter. Shown is part of a subset that was picked to be rich in actives. A call without a number means that no potency is given here.

Experiment: qHTS for Inhibitors of human tyrosyl-DNA phosphodiesterase 1 (TDP1): qHTS in cells in presence of CPT; also: nearly all actives have a fitted effect of over 55% in size
Settings: chicken DT40 Tdp1-/-;hTDP1 cells + 20 nM CPT, ATP luminescence, 48 h; series mostly up to 46.2 µM
Method in brief: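 Chicken DT40 Tdp1-/- cells complemented with human TDP1, 400 cells/well, exposed to compounds plus 20 nM camptothecin for at least 48 h at 37 C; viability read as ATP content by CellTiter-Glo luminescence.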
Potency is read from the fitted curve at half-maximal effect.

Row | SMILES | Potency
1 | O=C1CN(C(=O)c2cc(F)cc(F)c2)c2ccccc2N1 | inactive
2 | CCc1ccc(S(=O)(=O)c2nnn3c2nc(N2CCN(CC)CC2)c2sccc23)cc1 | inactive
3 | CCOc1ccc(CCNC(=O)COC(=O)C2CCN(S(=O)(=O)c3ccccc3)CC2)cc1OCC | inactive
4 | O=C(Cc1ccccc1)N/N=C/c1ccc(Cl)cc1Cl | inactive
5 | Cc1cc(C)c(C=NNc2nc3c([nH]2)c(=O)n(C)c(=O)n3C)c(C)c1 | inactive
6 | Cc1cc(C(=O)N/N=C/c2ccccc2[N+](=O)[O-])c(C)o1 | inactive
7 | COc1ccc(Cl)cc1NC(=O)CN1CCN(C(=O)N2CCOCC2)CC1 | inactive
8 | Cc1ccc(-n2c(C)cc(C(=O)CSc3nnc4ccccn34)c2C)cc1 | 23.1 µM (active)
9 | CC[C@]12c3[nH]c4ccc(Cl)cc4c3CCN1C(=O)[C@@H](CC(=O)NCCCOC)C[C@@H]2C(=O)N1CCN(C(=O)c2ccco2)CC1 | inactive
10 | COc1cc(/C=C2/C(=O)NN(c3ccc(F)cc3)C2=O)cc([N+](=O)[O-])c1O | inactive
11 | COc1ccc([C@@H]2[C@@H]3C(=O)N(C(C)(C)C)C(=O)[C@@H]3[C@]3(Cc4ccccc4)C(=O)N(c4cccc(Br)c4)C(=O)N23)cc1 | inactive
12 | CC1=C(C)CC(C(=O)NC(C)CCc2ccccc2)C(C(=O)O)C1 (centres undefined) | inactive
13 | CN(C)C(CNC(=O)c1cc2ccccc2o1)c1ccccc1 (centres undefined) | inactive
14 | O=C(Nc1ccc(F)cc1)C1CCCN(S(=O)(=O)c2ccc(-n3cnnn3)cc2)C1 (centres undefined) | inactive
15 | O=C(COC(=O)c1ccc(Oc2ccccc2)cc1)Nc1nnc(-c2ccccc2)o1 | inactive
16 | CC(=O)c1cccc(NC(=O)c2ccncc2)c1 | inactive
17 | CN(CC(=O)Nc1cccc(F)c1)C(=O)C1CSC2(C)CCC(=O)N12 (centres undefined) | inactive
18 | COc1ccc(F)c(CN2CCC3(CCC(CNC(=O)c4ccn(C)n4)O3)CC2)c1 (centres undefined) | inactive
19 | CCOc1ccc(C(=O)CCN2CCOCC2)cc1 | 3.26 µM (active)
20 | Clc1ccc(Nc2ncnc3c2nnn3Cc2ccccc2)cc1 | inactive
21 | CCN1C(=O)[C@H]2[C@@H](c3ccc(C(F)(F)F)cc3)N[C@]3(CCCN(Cc4ccc(Br)cc4)C3=O)[C@H]2C1=O | 13 µM (active)
22 | COc1ccc(-c2nc3cc([N+](=O)[O-])ccc3o2)cc1OC | inactive

Row | SMILES | Potency
23 | CCOC(=O)C1CCN(c2csc3ccc(C)cc3c2=O)CC1 | inactive
24 | Cc1cccc(C(=O)N2CCc3cc(CNC(=O)Cc4ccc(F)cc4)ccc32)c1 | 16.4 µM (active)
25 | COc1ccccc1CNC(=O)c1cc(-c2cc(F)ccc2OC)n[nH]1 | inactive
26 | CCOc1ccc(C(=O)NC(=S)Nc2ccc(NC(=O)C(C)C)cc2)cc1[N+](=O)[O-] | inactive
27 | O=C1COc2ccc(S(=O)(=O)NCCc3ccc(Cl)cc3)cc2N1 | inactive
28 | CC1(C(=O)O)CCN1C(=O)/C=C/c1ccccc1 (centres undefined) | inactive
29 | CC(C)c1c(O)nc(SCCOc2ccc(Cl)cc2)[nH]c1=O | inactive
30 | CC1(C(=O)Nc2ccccc2Br)CCN1C(=O)CC1CC1 (centres undefined) | inactive
31 | CCCn1c(=O)c2c(C(F)(F)F)cc(-c3cccs3)nc2n(CCC)c1=O | inactive
32 | C=CCCC(=O)N1C[C@H]2CON(C)[C@H]2C[C@H]1c1cccc(Nc2ccccc2)c1 | inactive
33 | COc1ccc(-n2c(C)cc(C(=O)CSc3nnc(-c4cccs4)o3)c2C)cc1 | 16.4 µM (active)
34 | COc1ccc(NC(=O)c2cc(-c3ccc(C)o3)nc3ccccc23)cc1 | inactive
35 | CC(Sc1nnc(C2CC2)n1C1CC1)C(=O)Nc1ccc(C(N)=O)cc1 (centres undefined) | inactive
36 | CCOc1cc(/C=N/NC(=O)c2ccc(CSc3nncn3C)cc2)ccc1OCC(=O)N1CCOCC1 | inactive
37 | CCN(C(=O)CSc1ncnc2sccc12)c1c(N)n(Cc2ccccc2)c(=O)[nH]c1=O | inactive
38 | CC(=O)Nc1ccc2nc(NC(=O)CS(=O)(=O)c3ccc(F)cc3)sc2c1 | inactive
39 | NC(Cc1ccc(F)cc1)c1csc(Nc2nncc3ccccc23)n1 (centres undefined) | 4.11 µM (active)
40 | CCOCCCNC(=S)Nc1ccc2nc(N3CCN(CC)CC3)cc(C)c2c1 | inactive
41 | Cc1nn(Cc2ccccc2)c(C)c1C(=O)NCCCN1CCCC1=O | inactive
42 | Cc1ccc(NC(=O)c2cc([N+](=O)[O-])ccc2Cl)c(O)c1 | inactive
43 | Cc1cc(C)n2c(NCc3ccccc3)c(CC(C)C)nc2n1 | 14.6 µM (active)
44 | Cc1csc(NC(=O)C2=COCCO2)n1 | inactive

Row | SMILES | Potency
45 | O=C(CC12CC3CC(CC(C3)C1)C2)Nc1ccc2c(c1)COC2=O | 13 µM (active)
46 | Cc1oc2ccc(O)c(CN3CCC(C)CC3)c2c1C(=O)Nc1ccccc1 | 14.6 µM (active)
47 | O=C(Nc1ccc(Br)c2cccnc12)c1ccc(Cn2cc([N+](=O)[O-])cn2)o1 | 16.4 µM (active)
48 | COc1ccc(NC(=O)c2ccccc2[N+](=O)[O-])cc1OC | inactive
49 | CC(C)c1ccc(NC(=S)NC2CC3C=CC2C3)cc1 (centres undefined) | 14.6 µM (active)
50 | COc1ccc(-c2noc(CN(C)S(=O)(=O)c3ccc(C)cc3)n2)cc1 | 16.4 µM (active)
51 | COc1cc(Cl)c(NC(=O)CC(C)S(=O)(=O)c2cc3c(cc2C)NC(=O)CO3)c(OC)c1 (centres undefined) | inactive
52 | O=C(NCc1ccccc1)c1cc(-c2cccc(Cl)c2)on1 | inactive
53 | Cc1ccc(OCCC(=O)Nc2ccc(S(=O)(=O)Nc3nccs3)cc2)cc1 | inactive
54 | Cc1cc(C)nc(SCc2nnc(SCC(=O)Nc3ncc(C)s3)n2Cc2ccco2)n1 | inactive
55 | CCN(CC)CCn1cnc2c1c(=O)[nH]c(=O)n2Cc1ccccc1 | inactive
56 | CC1(C)Cc2ccccc2-c2nnc(-c3cccc(O)c3)n21 | inactive
57 | CC(C)c1ccc(C(=O)OC2CCOC2=O)cc1 (centres undefined) | inactive
58 | Cc1nc(SCC(=O)NC2CCCC2)[nH]c(=O)c1C | inactive
59 | COCCn1cnnc1SCC(=O)Nc1cccc(S(=O)(=O)N2CCCCC2)c1 | inactive
60 | CNC(=O)CN1C(=O)c2cccnc2Sc2ccccc21 | inactive
61 | COCCN1CCn2c(nc3cc(NS(C)(=O)=O)ccc32)C1 | inactive
62 | COC(=O)c1ccc(CNC(=O)C2CCC(=O)N(Cc3cccc(F)c3)C2)cc1 (centres undefined) | inactive
63 | Cc1ccc(C(C(=O)NCC2CCCO2)N(C(=O)c2snc(C(N)=O)c2N)c2ccc(C(C)C)cc2)o1 (centres undefined) | 23.1 µM (active)
64 | O=C(COC(=O)/C=C/c1ccc(OC(F)F)cc1)NC1CCCCC1 | inactive
